Measured values: PubChem BioAssay (Tox21)
Records with an inconclusive call do not appear. Activity calls are given as the source filed them. Unless noted, calls come from the whole dose curve; as a rule, active = well fitted curve in the direction sought with a large enough effect in the repeat runs; inconclusive = weak or mixed curves; inactive = no such curve, though single readings can be large; an effect the other way counts as inactive or inconclusive.

Columns and labels:
[1] = qHTS assay for small molecule agonists of the p53 signaling pathway (AID 651631; calls by dose curve; note: nearly all actives have a fitted effect of over 15% in size)
How it was run: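 We treat p53RE-bla HCT-116 cells with compounds for 16 h at 37 °C, add LiveBLAzer B/G FRET substrate for 2 h at room temperature, and measure fluorescence intensity.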

[2] = qHTS assay for small molecules that induce genotoxicity in human embryonic kidney cells expressing luciferase-tagged ATAD5 (AID 651632); note: nearly all actives have a fitted effect of over 15% in size
How it was run: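 Concentration-response screen for ATAD5 upregulation in HEK293T luciferase reporter cells; 16 hr treatment at 37C, then luminescence after 30 min with Amplite at room temperature.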

[3] = qHTS assay for small molecule agonists of the p53 signaling pathway - cell viability (AID 651633; calls by dose curve;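 note: p53RE-bla HCT reporter cells with a stable beta-lactamase p53 reporter; series mostly up to about 83 µM; nearly all actives have a fitted effect of over 30% in size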)
How it was run: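 p53RE-bla cells, seeded at 4,000 per well and rested 5 h at 37 C/5% CO2, received compounds in DMSO for 16 h at 37 C. CellTiter-Glo was then added, and luminescence was read after 30 min at room temperature to gauge cytotoxicity.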

[4] = qHTS assay for small molecules that induce genotoxicity in human embryonic kidney cells expressing luciferase-tagged ATAD5 - cell viability (AID 651634; calls by dose curve; note: nearly all actives have a fitted effect of over 25% in size)
How it was run: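 15.5 hr compound or vehicle exposure of HEK293T cells expressing luciferase-tagged ATAD5 at 37C; live-cell protease activity is read by fluorescence after 30 min of CellTiter-Fluor.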

[5] = qHTS assay for small molecule disruptors of the mitochondrial membrane potential - cell viability (AID 720634; calls by dose curve;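 note: human HepG2 liver cancer cells; series mostly up to about 83 µM; nearly all actives have a fitted effect of over 20% in size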)
How it was run: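 In this qHTS format, HepG2 cells plated overnight were pinned with compound, incubated 1 hr, and assayed for ATP luminescence with CellTiter-Glo after m-MPI dye addition.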

[6] = qHTS assay for small molecule disruptors of the mitochondrial membrane potential (AID 720635); note: potency is the fitted concentration of half-maximal effect
How it was run: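 HepG2 cells (2,000/well) attached overnight at 37C, then took compound for 1 hr at 37C, 5% CO2. Mito-MPS dye was added for 30 min; fluorescence was read at 490/535 nm (monomers) and 540/590 nm (aggregates).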

[7] = qHTS assay to test for compound auto fluorescence at 590 nm (red) in HepG2 cells (AID 720674)
How it was run: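 Rose Bengal sodium served as the red fluorophore standard. HepG2 monolayers (overnight attachment, MEM with 10% FBS) were exposed to test compounds for 1 hr at 37 C and read at Ex 540/Em 590 nm.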

[8] = qHTS assay to test for compound auto fluorescence at 535 nm (green) in HepG2 cells (AID 720675)
[9] = qHTS assay to test for compound auto fluorescence at 460 nm (blue) in HEK293 cells (AID 720678)
How it was run: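 Triamterene serves as the blue fluorophore standard. Compound signal at 405/460 nm is read in HEK293 wells (2,000 cells, 10% dialyzed FBS) after overnight treatment at 37C.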

[10] = qHTS assay to test for compound auto fluorescence at 590 nm (red) in HEK293 cells (AID 720679)
How it was run: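 We plated HEK293 cells in 10% dialyzed FBS medium, let them adhere for 4-5 hr, then added 23 nL compound. Overnight at 37C and 5% CO2 preceded fluorescence measurement at 540/590nm.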
% is set by controls: 0 for no effect and ±100 for the full control effect.

Cc1ccccc1OCC(O)CO (configuration not stated)
inactive: outcome [1] | Potency [2] | outcome [3] | Potency [4] | outcome [5] | Potency [6] | outcome [7] | outcome [8] | outcome [9] | outcome [10]

FC(F)(F)c1ccccc1-n1ccnc1
inactive: outcome [1] | Potency [2] | outcome [3] | Potency [4] | outcome [5] | Potency [6] | outcome [7] | outcome [8] | outcome [9] | outcome [10]

CCCCNc1ccc(C(=O)OCCN(C)C)cc1
inactive: outcome [1] | Potency [2] | outcome [3] | Potency [4] | outcome [5] | Potency [6] | fluorescence, relative to Rose Bengal [7] -0.178% [at 18.6 µM] | fluorescence, % of fluorescein control [8] -0.0004% [at 18.6 µM] | fluorescence, % of triamterene [9] 0.259% [at 18.6 µM] | fluorescence, % of fluorescent control [10] 0.151% [at 18.6 µM]

CN(C)C(=O)CNC(=O)Cc1ccccc1
inactive: outcome [1] | Potency [2] | outcome [3] | Potency [4] | outcome [5] | Potency [6] | outcome [7] | outcome [8] | outcome [9] | outcome [10]

COc1cc(C(=S)N2CCOCC2)cc(OC)c1OC
inactive: outcome [1] | Potency [2] | outcome [3] | Potency [4] | outcome [5] | Potency [6] | outcome [7] | outcome [8] | outcome [9] | outcome [10]

CN1CCN(CC(=O)N2c3ccccc3C(=O)Nc3cccnc32)CC1
inactive: outcome [1] | Potency [2] | outcome [3] | Potency [4] | outcome [5] | Potency [6] | outcome [7] | outcome [8] | outcome [9] | outcome [10]

C=C(C)C1CCC(C)(O)CC1 (configuration not stated)
inactive: outcome [1] | Potency [2] | outcome [3] | Potency [4] | outcome [5] | Potency [6] | outcome [7] | outcome [8] | outcome [9]

Cc1cc(C(C)(C)C)c(O)c(C)c1CC1=NCCN1
inactive: outcome [1] | Potency [2] | outcome [3] | Potency [4] | outcome [5] | Potency [6] | outcome [7] | outcome [8] | outcome [9] | outcome [10]

CN=C(NC#N)Nc1ccc(C2=NNC(=O)CC2C)cc1 (configuration not stated)
inactive: outcome [1] | Potency [2] | outcome [3] | Potency [4] | outcome [5] | Potency [6] | outcome [7] | outcome [8] | outcome [9] | outcome [10]

CCCCCCCCCCCCCC
inactive: outcome [1] | Potency [2] | outcome [3] | Potency [4] | outcome [5] | Potency [6] | outcome [7] | outcome [8] | outcome [9] | outcome [10]

Cc1cccc(C)c1NC(=O)c1ccccc1C(=O)O
inactive: outcome [1] | Potency [2] | outcome [3] | Potency [4] | outcome [5] | Potency [6] | outcome [7] | outcome [8] | outcome [9]

Cc1cc(NC(=O)C2=C(O)c3ccccc3S(=O)(=O)N2C)no1
active: Potency [6] 2660 nM
inactive: outcome [1] | Potency [2] | outcome [3] | Potency [4] | outcome [5] | outcome [7] | outcome [8] | outcome [9] | outcome [10]

CN1C(C)(C)CCCC1(C)C
inactive: outcome [1] | Potency [2] | outcome [3] | Potency [4] | outcome [5] | Potency [6] | outcome [7] | outcome [8] | outcome [9] | outcome [10]

CC(=O)OC(C)OC(=O)C(C)c1ccc(-c2ccccc2)c(F)c1 (configuration not stated)
inactive: outcome [1] | Potency [2] | outcome [3] | Potency [4] | outcome [5] | Potency [6] | outcome [8] | outcome [9] | outcome [10]

Cc1nc2n(c(=O)c1CCN1CCC(c3noc4cc(F)ccc34)CC1)CCC[C@H]2O
inactive: outcome [1] | Potency [2] | outcome [3] | Potency [4] | outcome [5] | Potency [6] | outcome [7] | outcome [8] | outcome [9] | outcome [10]

C[C@@H](O)[C@H]1C(=O)N2C(C(=O)O)=C(SCCN=CN)C[C@H]12
inactive: outcome [1] | Potency [2] | outcome [3] | Potency [4] | outcome [5] | Potency [6] | fluorescence, relative to Rose Bengal [7] -0.493% [at 18.6 µM] | fluorescence, % of fluorescein control [8] -0.19% [at 18.6 µM] | fluorescence, % of triamterene [9] 1.22% [at 18.6 µM] | fluorescence, % of fluorescent control [10] 0.0064% [at 18.6 µM]

O=C1O[C@@H]2[C@@H](O)[C@H](O)O[C@@H]2[C@H]1O
inactive: outcome [1] | Potency [2] | outcome [3] | Potency [4] | outcome [5] | Potency [6] | outcome [7] | outcome [8] | outcome [9] | outcome [10]

O=C(NCCN1CCOCC1)c1ccc(Cl)cc1
inactive: outcome [1] | Potency [2] | outcome [3] | Potency [4] | outcome [5] | Potency [6] | outcome [7] | outcome [8] | outcome [9] | outcome [10]

CC(C(=O)O)c1ccc2c(c1)CC(=O)c1ccccc1S2 (configuration not stated)
inactive: outcome [1] | Potency [2] | outcome [3] | Potency [4] | outcome [5] | Potency [6] | outcome [7] | outcome [8] | outcome [9] | outcome [10]

CCCN1C[C@H](CSC)C[C@@H]2c3cccc4[nH]cc(c34)C[C@H]21
inactive: outcome [1] | Potency [2] | outcome [3] | Potency [4] | outcome [5] | Potency [6] | outcome [7] | outcome [8] | outcome [9] | outcome [10]

CC(C)NCC(O)COc1ccc(COCCOC(C)C)cc1 (configuration not stated)
inactive: outcome [1] | Potency [2] | outcome [3] | Potency [4] | outcome [5] | Potency [6] | outcome [7] | outcome [8] | outcome [9] | outcome [10]

O=C(OCC1(COC(=O)c2cccnc2)CCCC(COC(=O)c2cccnc2)(COC(=O)c2cccnc2)C1O)c1cccnc1
inactive: outcome [1] | Potency [2] | outcome [3] | Potency [4] | outcome [5] | Potency [6] | outcome [7] | outcome [8] | outcome [9] | outcome [10]
